This passage reports Potency and viability results from PubChem BioAssay (NCATS).

As usually defined, the viability is a read-out of living cells in per cent, often relative to untreated cells.

A short description of test [1]: Quantitative High-Throughput drug screen in 47 multiple myeloma cell lines against the NCATS MIPE library collection: LP1_DSMZ cell viability assay (AID 1918982). Also: nearly all actives have a fitted effect of over 35% in size. Also: potency is read from the fitted curve at half-maximal effect. The procedure, abridged:
(§1)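 Plated at 500 cells per well, myeloma lines received MIPE 4.0 compounds by pin tool. Following 48 h culture at 37 °C, CellTiter-Glo luminescence gave viability relative to DMSO and media-only controls.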

Test [2] in a line: Quantitative High-Throughput drug screen in 47 multiple myeloma cell lines against the NCATS MIPE library collection: KMS28PE_JCRB cell viability assay (AID 1918983). Also: nearly all actives have a fitted effect of over 35% in size. Also: potency is read from the fitted curve at half-maximal effect. The procedure, abridged: as §1
Test [3] is described as follows: Quantitative High-Throughput drug screen in 47 multiple myeloma cell lines against the NCATS MIPE library collection: KMS34_JCRB cell viability assay (AID 1918985). Also: nearly all actives have a fitted effect of over 40% in size. Also: potency is read from the fitted curve at half-maximal effect. The procedure, abridged:
as §1

Test [4] is described as follows: Quantitative High-Throughput drug screen in 47 multiple myeloma cell lines against the NCATS MIPE library collection: OCIMY5_PLB cell viability assay (AID 1918988). Also: nearly all actives have a fitted effect of over 65% in size. Also: potency is read from the fitted curve at half-maximal effect. The procedure, abridged: as §1
Test [5] is described as follows: Quantitative High-Throughput drug screen in 47 multiple myeloma cell lines against the NCATS MIPE library collection: OPM1_PLB cell viability assay (AID 1918989). Also: nearly all actives have a fitted effect of over 40% in size. Also: potency is read from the fitted curve at half-maximal effect. Summed up: as §1
A short description of test [6]: Quantitative High-Throughput drug screen in 47 multiple myeloma cell lines against the NCATS MIPE library collection: SKMM1_PLB cell viability assay (AID 1919863). Also: nearly all actives have a fitted effect of over 35% in size. Also: potency is read from the fitted curve at half-maximal effect. As to viability: series mostly up to about 46 µM. The following applies: SKMM1 myeloma viability, CellTiter-Glo ATP, 48 h; viability: stronger effect = lower value. The procedure, abridged:
as §1
On the technique in general: In ATP-based viability assays light output follows the ATP content of the culture.

Test [7] in a line: Quantitative High-Throughput drug screen in 47 multiple myeloma cell lines against the NCATS MIPE library collection: U266_ATCC cell viability assay (AID 1919864). Also: nearly all actives have a fitted effect of over 35% in size. Also: potency is read from the fitted curve at half-maximal effect. Summed up:
as §1

Test [8] in a line: Quantitative High-Throughput drug screen in 47 multiple myeloma cell lines against the NCATS MIPE library collection: XG6_PLB cell viability assay (AID 1919865). Also: nearly all actives have a fitted effect of over 40% in size. Also: potency is read from the fitted curve at half-maximal effect. The procedure, abridged:
as §1

Test [9] can be described thus: Quantitative High-Throughput drug screen in 47 multiple myeloma cell lines against the NCATS MIPE library collection: XG1_PLB cell viability assay (AID 1919866). Also: nearly all actives have a fitted effect of over 35% in size. Also: potency is read from the fitted curve at half-maximal effect. Summed up:
as §1

Test [10] can be described thus: Quantitative High-Throughput drug screen in 47 multiple myeloma cell lines against the NCATS MIPE library collection: VP6_DJ cell viability assay (AID 1919867). Also: nearly all actives have a fitted effect of over 40% in size. Also: potency is read from the fitted curve at half-maximal effect. The procedure, abridged: as §1
Test [11] can be described thus: Quantitative High-Throughput drug screen in 47 multiple myeloma cell lines against the NCATS MIPE library collection: PE2_PLB cell viability assay (AID 1919869). Also: nearly all actives have a fitted effect of over 35% in size. Also: potency is read from the fitted curve at half-maximal effect. Summed up:
as §1

Test [12] can be described thus: Quantitative High-Throughput drug screen in 47 multiple myeloma cell lines against the NCATS MIPE library collection: PCM6_Riken cell viability assay (AID 1919870).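 Also: 100% = DMSO-only wells and 0% = media-only wells; nearly all actives have a fitted effect of over 30% in size.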 Summed up:
as §1

Test [13] in a line: Quantitative High-Throughput drug screen in 47 multiple myeloma cell lines against the NCATS MIPE library collection: OPM2_DSMZ cell viability assay (AID 1919872). Also: nearly all actives have a fitted effect of over 30% in size. Also: potency is read from the fitted curve at half-maximal effect. Summed up:
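Viability readout: CellTiter-Glo luminescence following 5 min room-temperature incubation with reagent. Prior exposure: 48 h, 37C, humidified 5% CO2, 500 cells per well.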

Test [14] can be described thus: Quantitative High-Throughput drug screen in 47 multiple myeloma cell lines against the NCATS MIPE library collection: KMS11_JCRBsus cell viability assay (AID 1919873). Also: nearly all actives have a fitted effect of over 50% in size. Also: potency is read from the fitted curve at half-maximal effect. Summed up:
as §1

Test [15] is described as follows: Quantitative High-Throughput drug screen in 47 multiple myeloma cell lines against the NCATS MIPE library collection: KMS28BM_JCRB cell viability assay (AID 1919874). Also: nearly all actives have a fitted effect of over 35% in size. The procedure, abridged: as §1
Test [16] can be described thus: Quantitative High-Throughput drug screen in 47 multiple myeloma cell lines against the NCATS MIPE library collection: L363_DSMZ cell viability assay (AID 1918984). Also: nearly all actives have a fitted effect of over 40% in size. The procedure, abridged:
as §1

Test [17] can be described thus: Quantitative High-Throughput drug screen in 47 multiple myeloma cell lines against the NCATS MIPE library collection: OCIMY7_PLB cell viability assay (AID 1918987). Also: nearly all actives have a fitted effect of over 65% in size. Also: potency is read from the fitted curve at half-maximal effect. The procedure, abridged: as §1
Test [18] in a line: Quantitative High-Throughput drug screen in 47 multiple myeloma cell lines against the NCATS MIPE library collection: RPMI8226_ATCC cell viability assay (AID 1919871). Also: nearly all actives have a fitted effect of over 30% in size. Also: potency is read from the fitted curve at half-maximal effect. The procedure, abridged:
as §1

Test [19] can be described thus: Quantitative High-Throughput drug screen in 47 multiple myeloma cell lines against the NCATS MIPE library collection: UTMC2_PLB cell viability assay (AID 1919868). Also: nearly all actives have a fitted effect of over 55% in size. Also: potency is read from the fitted curve at half-maximal effect. Summed up:
as §1

The structures appear in SMILES notation. Results filed as inconclusive are left out. Values without a mark were called inactive. Calls of active or inactive are those of the source. Calls follow the shape of the dose curve; as a rule, active = well fitted cell-killing curve with a large enough effect; inconclusive = small, poorly fitted or top-dose-only effect, or effect the other way; inactive = no such curve, though single readings can be large or run the other way.

For the compound `CN(CCOc1ccc(CC2SC(=O)NC2=O)cc1)c1ccccn1` (configuration not stated), the Potency result in test [1], in [2], in [3], in [5], in test [8] and in [9] was “inactive” each time. Further, the Potency entry in test [10], in [11], in test [12], in test [13], in [14] and in test [15] was “inactive” in each case. The Potency in test [4] was 1.05 µM (active); in test [7], 16.6 µM (active). Further, the viability in test [6] was 112%.

`COc1cc(NS(=O)(=O)c2ccc(N)cc2)nc(OC)n1`: the Potency entry in test [1], in [2], in test [16], in test [17], in test [5] and in [7] was “inactive” throughout. Besides, the Potency entry in test [8], in test [9], in test [11], in [12], in test [18] and in [13] was “inactive” each time. Also, the Potency result in test [14] and in [15] was “inactive” each time. Further, in test [6], the viability is 133%.

For the compound `CN1CCN(c2c(F)cc3c(=O)c(C(=O)O)cn(CCF)c3c2F)CC1`, the Potency entry in test [1], in [2], in test [16], in test [5], in test [9] and in [11] was “inactive” each time. Besides, the Potency entry in [13] and in test [15] was “inactive” in each case.

Turning to `Cc1cccc(Nc2ccncc2S(=O)(=O)NC(=O)NC(C)C)c1`, the Potency result in test [1], in test [2], in test [3], in [5], in [8] and in test [19] was “inactive” each time. Besides, the Potency entry in test [11] and in test [13] was “inactive” throughout. The Potency in test [4] is 0.0013 µM (active); in test [10], 7.43 µM (active).

For the compound `Cc1onc(-c2ccccc2Cl)c1C(=O)N[C@@H]1C(=O)N2[C@@H]1SC(C)(C)[C@@H]2C(=O)O`, the Potency result in [1], in test [2], in [3], in test [4], in [5] and in test [8] was “inactive” each time. Moreover, the Potency entry in test [9], in [10], in test [11], in test [12], in [18] and in [13] was “inactive” in each case. The Potency result in [14] and in [15] was “inactive” each time.

`CC(=O)CC(c1ccccc1)c1c(O)c2ccccc2oc1=O` (configuration not stated): the Potency result in test [1], in test [2], in test [3], in test [17], in test [5] and in [8] was “inactive” each time. Further, the Potency entry in [10], in test [11], in test [18], in [14] and in test [15] was “inactive” throughout.

On to `CC[C@H](NC(C)C)[C@H](O)c1ccc(O)c2[nH]c(=O)ccc12`, for which the Potency entry in [1], in test [2], in test [16], in test [5], in [8] and in test [9] was “inactive” throughout. Further, the Potency entry in [19], in test [12], in test [13] and in [15] was “inactive” each time. In addition, the Potency in test [4] is 0.0833 µM (active).

For the compound `NC(=O)c1ccc2[nH]ccc2c1`, the Potency entry in test [1], in [2], in test [3], in test [8], in [10] and in [11] was “inactive” throughout. Besides, the Potency result in test [18], in test [13], in [14] and in test [15] was “inactive” each time.

For the compound `CC(N)C12CC3CC(CC(C3)C1)C2` (configuration not stated), the Potency entry in test [1], in [2], in [3], in [8], in test [9] and in [10] was “inactive” each time. In addition, the Potency entry in [11], in test [18], in [13], in test [14] and in test [15] was “inactive” in each case. Moreover, the viability in test [6] was 118%.

As for `CC(C)(Sc1cc(C(C)(C)C)c(O)c(C(C)(C)C)c1)Sc1cc(C(C)(C)C)c(O)c(C(C)(C)C)c1`, the Potency result in test [1], in test [2], in test [3], in test [4], in test [14] and in test [15] was “inactive” in each case. Further, the viability in [6] was 149%. For the same compound, the Potency in [7] is 3.32 µM (active); in test [10] it was 18.7 µM (active); in test [19], 5.9 µM (active); in test [11], 6.62 µM (active).

For the compound `COC(=O)Nc1nc2ccc(C(=O)c3ccccc3)cc2[nH]1`, the Potency was 1.87 µM (active) in test [1]; 1.87 µM (active) in test [2]; 0.935 µM (active) in [3]; 0.418 µM (active) in test [17]; 0.418 µM (active) in test [4]; 1.66 µM (active) in test [5]. Further, the Potency was 0.332 µM (active) in test [6]; 0.418 µM (active) in [8]; 0.332 µM (active) in [9]; 2.35 µM (active) in test [10]; 2.35 µM (active) in [19]; 2.96 µM (active) in test [11]. Further, the values for the Potency in test [13] and in test [14] were 1.48 µM (active) and 0.332 µM (active), respectively.

Turning to `O=C(N[C@H](CO)[C@H](O)c1ccc([N+](=O)[O-])cc1)C(Cl)Cl`, the Potency result in [1], in test [2], in [3], in [5], in test [8] and in test [9] was “inactive” in each case. Further, the Potency entry in test [13], in [14] and in test [15] was “inactive” each time. Further, the viability in [6] is 115%.

For `CC(=O)[C@H]1CC[C@H]2[C@@H]3CC=C4C[C@@H](O)CC[C@]4(C)[C@H]3CC[C@]12C`, the Potency entry in test [1], in test [2], in [3], in [5], in [8] and in [9] was “inactive” in each case. In addition, the Potency entry in [11], in [12], in [13], in test [14] and in test [15] was “inactive” in each case. Besides, in [6], the viability is 123%.

In the case of `CCCc1cc(C(N)=S)ccn1`, the Potency entry in test [1], in test [2], in test [3], in test [17], in [4] and in test [5] was “inactive” each time. Further, the Potency entry in [8], in test [9], in test [10], in test [11], in test [18] and in test [13] was “inactive” throughout. For the same compound, the Potency result in [14] and in test [15] was “inactive” each time.

With `NNC(=O)c1ccncc1`, the Potency entry in [1], in test [2], in [16], in [5], in [8] and in [9] was “inactive” throughout. The Potency entry in [10], in test [11], in test [18], in test [13], in test [14] and in test [15] was “inactive” in each case.

For `CCC(=O)O[C@]1(C(=O)SCF)[C@H](C)C[C@H]2[C@@H]3C[C@H](F)C4=CC(=O)C=C[C@]4(C)[C@@]3(F)[C@@H](O)C[C@@]21C`, the Potency result in [1], in [2], in test [3], in test [5], in test [11] and in test [14] was “inactive” each time. Besides, in test [15], the Potency entry was “inactive”. Further, the Potency is 5.26 µM (active) in test [17]; 23.5 µM (active) in [4]; 4.18 µM (active) in test [8]; 14.8 µM (active) in test [9]; 33.2 µM (active) in test [10]; 0.0019 µM (active) in test [18].
